# According to PubChem BioAssay (Tox21):
# Unmarked numbers belong to inactive results. Results filed as inconclusive are left out. Entries that show only a call come without a potency. Calls of active or inactive are those of the source. Unless noted, the call rests on the fitted dose curve; in most records, active means well fitted curve in the direction sought with a large enough effect in the repeat runs; inconclusive means weak or mixed curves; inactive means no such curve, though single readings can be large; an effect the other way counts as inactive or inconclusive.
# Tests used:
# [1] = qHTS assay to identify small molecule agonists of the estrogen receptor alpha (ER-alpha) signaling pathway in the presence of an antagonist - cell viability counter screen (AID 1259386);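 further: series mostly up to about 92 µM; cells exposed to compounds for 22 h at 37 °C before the viability read; nearly all actives have a fitted effect of over 30% in size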
# Outline: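 Read-out: CellTiter-Fluor fluorescence after 1hr reagent incubation, measured in the same wells as the luciferase readout. VM7Luc4E2 cells were exposed to 15 compound concentrations with 10.0nM ICI-182,780 for 22hr at 37C.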
# [2] = biological target: Progesterone receptor (Homo sapiens) (UniProt P06401); assay: qHTS assay to identify small molecule agonists of the progesterone receptor (PR) signaling pathway (AID 1346784; calls by dose curve; further: nearly all actives have a fitted effect of over 30% in size; further: potency means the concentration at half of the fitted maximal effect)
# Outline: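 Agonist qHTS: compounds pinned onto 3,000 PR-UAS-bla HEK 293T cells per well in charcoal-stripped serum medium, 16hr at 37C, then beta-lactamase activity measured by LiveBLAzer FRET fluorescence after 2 hours at room temperature.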
# [3] = biological target: Progesterone receptor (Homo sapiens) (UniProt P06401); assay: qHTS assay to identify small molecule antagonists of the progesterone receptor (PR) signaling pathway (AID 1346795; active means well fitted inhibition curve with a large enough effect in the signal ratio in the repeat runs, not every such curve was filed as active; the % refers to the signal ratio)
# Outline: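 Antagonist mode with agonist R5020 at 1 nM final and 16 hr incubation at 37C. Reporter was beta-lactamase driven by UAS in HEK293T (PR-UAS-bla), 2% charcoal-stripped serum; signal from LiveBLAzer FRET substrate, 2 hr at room temperature.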
# [4] = qHTS assay to identify small molecule antagonists of the progesterone receptor (PR) signaling pathway - cell viability counter screen (AID 1346798); further: series mostly up to about 92 µM; nearly all actives have a fitted effect of over 50% in size
# Outline: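 Cytotoxicity read as CellTiter-Glo luminescence (30 min, room temperature) in the same wells as the beta-lactamase readout. HEK293T PR-UAS-bla cells in charcoal-stripped 2% FBS received compound and R5020, then 16 h at 37C, 5% CO2.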
# [5] = qHTS assay to identify small molecule agonists of the progesterone receptor (PR) signaling pathway - cell viability counter screen (AID 1346799; calls by dose curve; further: nearly all actives have a fitted effect of over 45% in size)
# Outline: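 Cytotoxicity measured by CellTiter-Glo luminescence (30 min, RT) in the same wells as the PR beta-lactamase agonist read. Those HEK293T cells had 16 h compound treatment at 37 C in 2% charcoal-stripped FBS medium.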
# [6] = qHTS assay to identify small molecule antagonists of the TGF-beta/Smad signaling pathway - cell viability counter screen (AID 1346824); further: nearly all actives have a fitted effect of over 50% in size
# Outline: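 SBE-bla HEK 293T cells were plated overnight at 37 C, then given compounds in DMSO plus TGF-beta1 (added as 0.25 ng/mL solution) for 5 hr. After the bla read, CellTiter-Glo was added to the same wells and luminescence read after 30 min at room temperature.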
# [7] = qHTS assay to identify small molecule agonists of the TGF-beta/Smad signaling pathway - cell viability counter screen (AID 1346829); further: top concentration of the series differs between compounds; nearly all actives have a fitted effect of over 45% in size
# Outline: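 SBE-bla HEK 293T cells plated overnight, compound exposure 5 hr at 37 C. Viability read in the same wells by CellTiter-Glo luminescence after 30 min at room temperature, following the beta-lactamase read.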
# [8] = qHTS assay to identify small molecule agonists of the TGF-beta/Smad signaling pathway (AID 1346859; active means well fitted activation curve with a large enough effect in the signal ratio in the repeat runs, not every such curve was filed as active; the % refers to the signal ratio; further: series mostly up to about 77 µM)
# Outline: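 Fluorescence (ex 405 nm; em 460 and 530 nm) was read 2 h after LiveBLAzer FRET substrate at RT. The preceding compound treatment of overnight-plated SBE-bla HEK293T cells lasted 5 h at 37 C.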
# [9] = biological target: Thyrotropin-releasing hormone receptor (Homo sapiens) (UniProt P34981); assay: qHTS assay to identify small molecule antagonists of the thyrotropin-releasing hormone receptor (TRHR) signaling pathway (AID 1346877; active means well fitted inhibition curve with a large enough effect in the repeat runs, not every such curve was filed as active; further: series mostly up to about 51 µM)
# Outline: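 HEK293/TRHR cells, 18 h, 37 °C; Ca2+ dye 2 h; cpd 5 min RT; TRH 1 nM final; fluorescence read 3 min, 1 s intervals; 15 concs, triplicate.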
# [10] = biological target: Thyrotropin-releasing hormone receptor (Homo sapiens) (UniProt P34981); assay: qHTS assay to identify small molecule agonists of the thyrotropin-releasing hormone receptor (TRHR) signaling pathway (AID 1346891; calls by dose curve; further: series mostly up to about 58 µM)
# Outline: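 Agonist-mode intracellular calcium readout: kinetic fluorescence over 3 min at 1 s intervals after compound addition to TRHR-HEK293 cells (18 h seeded, 2 h dye-loaded at 37 C). Fifteen concentrations, triplicates.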
# [11] = Human pregnane X receptor (PXR) small molecule agonists, qHTS cell viability counter screen (AID 1346977); further: nearly all actives have a fitted effect of over 50% in size; further: potency means the concentration at half of the fitted maximal effect
# Outline: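 Same-well viability read: CellTiter-Fluor added after 23 hr compound exposure, fluorescence measured 1 hr later. Cells were PXR-Luc HepG2 seeded at 2,000/well in 5% charcoal-stripped FBS medium, rested 5 hr before dosing at 37 C.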
# [12] = Caspase-3/7 induction in HepG2 cells by small molecules, qHTS assay (AID 1346978); further: nearly all actives have a fitted effect of over 15% in size
# Outline: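 Wild-type HepG2 cells (2,000/well) were settled 5 h at 37 C, 5% CO2, then exposed to compounds in DMSO for 17 h. Caspase-3/7 activity was read by luminescence 30 min after adding Caspase-Glo 3/7 reagent at room temperature.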
# [13] = Caspase-3/7 induction in CHO-K1 cells by small molecules, qHTS cell viability counter screen (AID 1346979); further: nearly all actives have a fitted effect of over 35% in size; further: potency means the concentration at half of the fitted maximal effect
# Outline: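 Cytotoxicity counter screen: CellTiter-Fluor added to compound-treated wild-type CHO-K1 cells at 16 h (37C, 5% CO2), fluorescence measured 1 h later; same wells as caspase-3/7 measurement.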
# [14] = Caspase-3/7 induction in CHO-K1 cells by small molecules, qHTS assay (AID 1346980); further: nearly all actives have a fitted effect of over 15% in size
# Outline: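 Wild-type cells were seeded at 1,500 per well and settled 5 hr at 37 C, 5% CO2, then exposed to DMSO-dissolved compounds for 17 hr. Caspase-Glo 3/7 reagent was added, and luminescence was read after 30min at room temperature.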
# [15] = Caspase-3/7 induction in HepG2 cells by small molecules, qHTS cell viability counter screen (AID 1346981); further: series mostly up to about 92 µM; nearly all actives have a fitted effect of over 30% in size
# Outline: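 Fluorescence read-out of live-cell protease activity (CellTiter-Fluor) after 1 hr with reagent. This was measured in the same wells as the caspase-3/7 luminescence, on HepG2 cells exposed to DMSO-dissolved compounds for 16 hr at 37 C.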
# [16] = biological target: Cytochrome P450 2D6 (Homo sapiens) (UniProt P10635); assay: Cytochrome P450 Family 2 Subfamily D Member 6 (CYP2D6) small molecule antagonists: luciferase reporter qHTS assay (AID 1671196); further: nearly all actives have a fitted effect of over 50% in size; further: potency means the concentration at half of the fitted maximal effect
# Outline: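 Luminogenic proluciferin substrate, CYP2D6 enzyme; 10 min RT preincubation with compound, NADPH regeneration system added, 1 h RT. Stop/detection reagent, 20 min RT, luminescence read (RLU). Signal proportional to CYP activity.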
# [17] = biological target: Thyrotropin receptor (Homo sapiens) (UniProt P16473); assay: qHTS assay to identify small molecule antagonists of the thyroid stimulating hormone receptor (TSHR) signaling pathway (AID 1259385; calls by dose curve; further: nearly all actives have a fitted effect of over 20% in size)
# Outline: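 TSHR-HEK293 cells were plated and held 18 h at 37C/5% CO2, then given compound plus Ro20-1724 and stimulated with TSH at 1.5 ng/mL final. After 30 min at room temperature, cAMP was detected with cAMP-d2/anti-cAMP-cryptate (1 h) by fluorescence.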
# [18] = biological target: Nuclear receptor subfamily 1 group I member 2 (Homo sapiens) (UniProt O75469); assay: Human pregnane X receptor (PXR) small molecule agonists, qHTS assay (AID 1346982); further: nearly all actives have a fitted effect of over 35% in size; further: potency means the concentration at half of the fitted maximal effect
# Outline: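 HepG2 PXR-Luc reporter line, 5% charcoal-stripped FBS; 5 hr pre-incubation, compound (DMSO) 24 hr at 37 C/5% CO2; ONE-Glo 30 min RT; luminescence read-out.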
# [19] = biological target: Nuclear receptor subfamily 1 group I member 2 (Rattus norvegicus) (UniProt Q9R1A7); assay: Rat pregnane X receptor (rPXR) activation by small molecules, qHTS assay (AID 1346983); details: rPXR luciferase reporter cells, One-Glo luminescence, 24 h; max activation: stronger effect = higher value; further: nearly all actives have a fitted effect of over 20% in size
# Outline: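 Cell-based rPXR luciferase reporter assay, 2,000 cells per well, rested 5hr at 37 C before compound addition in DMSO, then 24 hr at 37 C. One-Glo reagent was added and luminescence read after 30 min at room temperature.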
# [20] = biological target: Nuclear receptor subfamily 1 group I member 2 (Homo sapiens) (UniProt O75469); assay: Human pregnane X receptor (PXR) activation by small molecules, qHTS assay (AID 1346985); further: nearly all actives have a fitted effect of over 40% in size
# Outline: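 DPX-2 cells (HepG2 co-transfected with a PXR response element and a CYP3A4-promoter luciferase construct) were seeded at 2,000 per well, rested 5 hr at 37C, then exposed to DMSO-dissolved compounds for 24 hr. Activation was read as luciferase luminescence.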
# Chain of Cytochrome P450 2D6 (Homo sapiens) (P10635 whole entry, looked up): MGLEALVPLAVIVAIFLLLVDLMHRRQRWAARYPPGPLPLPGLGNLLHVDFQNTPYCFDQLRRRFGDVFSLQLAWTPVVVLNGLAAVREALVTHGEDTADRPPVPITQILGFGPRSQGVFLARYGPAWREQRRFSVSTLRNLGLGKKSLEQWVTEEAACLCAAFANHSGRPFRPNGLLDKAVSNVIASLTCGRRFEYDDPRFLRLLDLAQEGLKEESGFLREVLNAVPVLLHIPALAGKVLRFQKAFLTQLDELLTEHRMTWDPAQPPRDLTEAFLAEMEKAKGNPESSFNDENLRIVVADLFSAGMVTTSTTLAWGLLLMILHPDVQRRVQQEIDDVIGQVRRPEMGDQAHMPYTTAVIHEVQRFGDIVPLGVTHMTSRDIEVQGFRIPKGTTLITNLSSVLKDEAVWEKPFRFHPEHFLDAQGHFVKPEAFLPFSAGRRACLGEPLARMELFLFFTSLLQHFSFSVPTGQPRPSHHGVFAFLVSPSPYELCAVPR
# Chain of Nuclear receptor subfamily 1 group I member 2 (Rattus norvegicus) (Q9R1A7 whole entry, looked up): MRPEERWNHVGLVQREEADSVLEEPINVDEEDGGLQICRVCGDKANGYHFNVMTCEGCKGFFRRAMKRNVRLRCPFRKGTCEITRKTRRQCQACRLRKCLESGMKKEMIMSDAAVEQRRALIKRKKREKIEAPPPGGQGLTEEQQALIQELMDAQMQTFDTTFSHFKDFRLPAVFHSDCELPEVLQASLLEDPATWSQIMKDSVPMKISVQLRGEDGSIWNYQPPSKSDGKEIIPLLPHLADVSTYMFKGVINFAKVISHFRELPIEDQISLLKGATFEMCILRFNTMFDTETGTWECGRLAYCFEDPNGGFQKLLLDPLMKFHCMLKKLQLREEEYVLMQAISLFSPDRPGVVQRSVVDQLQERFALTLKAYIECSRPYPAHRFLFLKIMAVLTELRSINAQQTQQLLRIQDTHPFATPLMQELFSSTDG
# Chain of Progesterone receptor (Homo sapiens) (P06401 whole entry, looked up): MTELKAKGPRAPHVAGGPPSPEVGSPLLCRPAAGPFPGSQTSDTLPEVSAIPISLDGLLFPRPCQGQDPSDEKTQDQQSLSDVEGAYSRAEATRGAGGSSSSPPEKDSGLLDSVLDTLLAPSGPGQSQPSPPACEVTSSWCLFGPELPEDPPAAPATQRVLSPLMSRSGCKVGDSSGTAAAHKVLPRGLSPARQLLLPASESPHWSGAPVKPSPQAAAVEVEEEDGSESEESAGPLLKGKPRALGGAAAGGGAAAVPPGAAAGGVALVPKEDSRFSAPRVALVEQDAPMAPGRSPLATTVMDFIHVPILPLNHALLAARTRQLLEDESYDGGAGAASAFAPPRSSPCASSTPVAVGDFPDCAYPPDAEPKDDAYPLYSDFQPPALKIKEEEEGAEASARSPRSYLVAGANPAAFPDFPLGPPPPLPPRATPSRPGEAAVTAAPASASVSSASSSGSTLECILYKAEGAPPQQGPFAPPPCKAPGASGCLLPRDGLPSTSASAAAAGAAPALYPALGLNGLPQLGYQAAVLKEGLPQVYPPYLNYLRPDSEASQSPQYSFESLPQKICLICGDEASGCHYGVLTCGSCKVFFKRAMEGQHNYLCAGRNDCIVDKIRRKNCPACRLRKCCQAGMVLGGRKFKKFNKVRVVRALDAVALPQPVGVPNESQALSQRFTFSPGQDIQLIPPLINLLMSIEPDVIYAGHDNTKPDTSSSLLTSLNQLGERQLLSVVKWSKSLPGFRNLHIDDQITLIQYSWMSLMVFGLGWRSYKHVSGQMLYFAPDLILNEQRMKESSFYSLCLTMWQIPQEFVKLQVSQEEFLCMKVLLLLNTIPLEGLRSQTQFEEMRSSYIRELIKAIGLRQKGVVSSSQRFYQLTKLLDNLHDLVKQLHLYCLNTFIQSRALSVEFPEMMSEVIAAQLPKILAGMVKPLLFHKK
# Chain of Thyrotropin receptor (Homo sapiens) (P16473 whole entry, looked up): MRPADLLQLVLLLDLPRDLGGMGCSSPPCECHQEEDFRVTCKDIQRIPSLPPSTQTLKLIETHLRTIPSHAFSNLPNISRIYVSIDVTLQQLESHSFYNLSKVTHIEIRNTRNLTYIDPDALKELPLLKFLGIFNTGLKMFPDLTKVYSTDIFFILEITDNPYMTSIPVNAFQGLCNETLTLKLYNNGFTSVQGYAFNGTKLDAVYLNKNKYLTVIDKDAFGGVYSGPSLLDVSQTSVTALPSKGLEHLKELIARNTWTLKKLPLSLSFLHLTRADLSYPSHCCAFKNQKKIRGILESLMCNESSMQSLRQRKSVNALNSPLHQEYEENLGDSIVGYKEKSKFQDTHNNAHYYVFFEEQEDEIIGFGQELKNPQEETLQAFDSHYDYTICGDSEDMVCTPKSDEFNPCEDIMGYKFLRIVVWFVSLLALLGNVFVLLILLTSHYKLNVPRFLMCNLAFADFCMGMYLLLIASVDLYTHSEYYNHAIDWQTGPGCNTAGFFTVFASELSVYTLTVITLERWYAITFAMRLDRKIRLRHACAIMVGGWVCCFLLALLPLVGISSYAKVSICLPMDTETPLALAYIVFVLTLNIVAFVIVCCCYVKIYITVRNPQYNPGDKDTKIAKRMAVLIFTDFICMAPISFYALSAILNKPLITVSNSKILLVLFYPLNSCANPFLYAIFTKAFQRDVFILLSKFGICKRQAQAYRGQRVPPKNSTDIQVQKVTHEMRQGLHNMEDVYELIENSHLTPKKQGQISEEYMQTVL
# Chain of Thyrotropin-releasing hormone receptor (Homo sapiens) (P34981 whole entry, looked up): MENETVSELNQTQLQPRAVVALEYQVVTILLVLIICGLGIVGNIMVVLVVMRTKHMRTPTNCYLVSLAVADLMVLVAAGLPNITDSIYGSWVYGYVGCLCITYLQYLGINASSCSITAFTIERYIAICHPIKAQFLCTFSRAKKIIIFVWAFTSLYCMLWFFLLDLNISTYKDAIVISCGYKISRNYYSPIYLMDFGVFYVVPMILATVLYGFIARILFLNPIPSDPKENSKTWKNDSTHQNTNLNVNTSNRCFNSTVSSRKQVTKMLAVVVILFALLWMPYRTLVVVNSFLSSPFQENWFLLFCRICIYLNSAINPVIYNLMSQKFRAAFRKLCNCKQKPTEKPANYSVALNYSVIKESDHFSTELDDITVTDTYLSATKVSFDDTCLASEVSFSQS
# Chain of Nuclear receptor subfamily 1 group I member 2 (Homo sapiens) (O75469 whole entry, looked up): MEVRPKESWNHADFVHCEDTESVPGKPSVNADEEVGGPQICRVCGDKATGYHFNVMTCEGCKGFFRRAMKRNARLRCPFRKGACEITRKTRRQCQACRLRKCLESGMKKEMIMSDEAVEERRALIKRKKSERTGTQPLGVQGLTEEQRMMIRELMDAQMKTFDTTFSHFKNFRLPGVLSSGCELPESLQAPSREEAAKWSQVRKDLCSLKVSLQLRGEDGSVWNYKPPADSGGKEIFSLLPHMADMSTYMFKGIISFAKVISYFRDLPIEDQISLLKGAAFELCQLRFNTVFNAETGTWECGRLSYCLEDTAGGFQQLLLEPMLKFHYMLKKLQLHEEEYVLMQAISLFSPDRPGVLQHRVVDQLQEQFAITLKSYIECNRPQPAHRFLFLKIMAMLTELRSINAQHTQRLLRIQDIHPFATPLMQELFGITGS
Structure (SMILES),Potency [1],Potency [2],Potency [3],Potency [4],Potency [5],outcome [6],outcome [7],outcome [8],outcome [9],outcome [10],Potency [11],Potency [12],Potency [13],Potency [14],Potency [15],Potency [16],Potency [17],Potency [18],max activation [19],Potency [20]
CC/C=C\CCO,inactive,inactive,inactive,inactive,inactive,inactive,inactive,inactive,inactive,inactive,inactive,inactive,inactive,inactive,inactive,inactive,,,,
Nc1cccc2c(=O)[nH][nH]c(=O)c12,,,inactive,,,,inactive,inactive,,,inactive,inactive,inactive,inactive,inactive,5.05 µM (active),inactive,inactive,,
C[C@@H](O)[C@H]1C(=O)N2C(C(=O)O)=C(S[C@@H]3CN[C@H](CNS(N)(=O)=O)C3)[C@H](C)[C@H]12,,inactive,inactive,,inactive,inactive,inactive,inactive,inactive,inactive,inactive,inactive,inactive,inactive,inactive,inactive,inactive,,-2.11%,inactive
O=C(N[C@@H](Cc1ccccc1)[C@@H](O)C(=O)N1C[C@@H](O)[C@@H](O)C1)c1cc2cc(Cl)ccc2[nH]1,,inactive,,inactive,inactive,inactive,inactive,inactive,inactive,inactive,inactive,inactive,inactive,inactive,inactive,,inactive,inactive,,
COc1ccc(/C=C/S(=O)(=O)NC(=O)c2ccc(C)cc2Cl)cc1,,inactive,,,,,inactive,inactive,inactive,inactive,inactive,inactive,inactive,inactive,inactive,,inactive,27.3 µM (active),,
O=C1CCCN1CCO,,inactive,,,,inactive,inactive,inactive,inactive,inactive,inactive,inactive,inactive,inactive,,inactive,inactive,inactive,,
Clc1cc(Cl)c2c(c1)N=C1CCCCCN1C2,,inactive,,inactive,inactive,,inactive,,inactive,inactive,,inactive,inactive,inactive,inactive,2.75 µM (active),inactive,29.8 µM (active),,
Cc1cccc(C)c1NC(=O)CN1CCCC1,,,,inactive,inactive,inactive,inactive,inactive,,,inactive,inactive,inactive,inactive,inactive,,inactive,inactive,-2.58%,inactive
COc1cc(C)c(Cc2cnc(N)nc2N)cc1OC,,inactive,inactive,inactive,,inactive,inactive,inactive,inactive,inactive,inactive,inactive,inactive,inactive,inactive,inactive,,inactive,-0.291%,inactive
CNc1ccccc1,inactive,inactive,inactive,,inactive,inactive,inactive,inactive,,,,inactive,inactive,inactive,inactive,,,inactive,,
CCC(=O)O[C@]1(C(=O)COC)[C@@H](C)C[C@H]2[C@@H]3CCC4=CC(=O)C=C[C@]4(C)C3(F)[C@@H](O)C[C@@]21C (stereo partly drawn),inactive,0.376 µM (active),inactive,inactive,,inactive,inactive,inactive,,,,inactive,inactive,inactive,inactive,,,16.8 µM (active),,
CC[C@H](NC(C)C)[C@H](O)c1ccc(O)c2[nH]c(=O)ccc12,inactive,inactive,inactive,inactive,,,inactive,inactive,inactive,inactive,,inactive,,inactive,inactive,,,inactive,-3.27%,inactive
O=C(O)c1cc(C(=O)O)c(C(=O)O)cc1C(=O)O,inactive,inactive,inactive,inactive,,inactive,inactive,inactive,,,inactive,inactive,inactive,inactive,inactive,inactive,,,,
CC1=C(C)C(=O)C(C(CCCCCC(=O)O)c2ccccc2)=C(C)C1=O (stereo not drawn),,inactive,inactive,inactive,inactive,inactive,inactive,,inactive,inactive,inactive,inactive,26.6 µM (active),inactive,inactive,inactive,,inactive,-6.02%,inactive
S=c1[nH][nH]c(=S)s1,inactive,inactive,inactive,inactive,inactive,,inactive,inactive,inactive,inactive,,inactive,inactive,inactive,inactive,,,inactive,,
Nc1ccccc1Nc1ccccc1,,inactive,,,inactive,inactive,inactive,inactive,inactive,inactive,30.7 µM (active),inactive,27.4 µM (active),inactive,,,,19.4 µM (active),,
C[C@]12CCC(=O)C=C1[C@@H]1C[C@@H]1[C@H]1[C@@H]3[C@@H]4C[C@@H]4[C@@]4(CCC(=O)O4)[C@@]3(C)CC[C@@H]12,inactive,,,,,inactive,inactive,,inactive,inactive,inactive,inactive,,inactive,,,,inactive,,
CCC(C(=O)O)c1ccc(N2Cc3ccccc3C2=O)cc1 (stereo not drawn),inactive,inactive,inactive,inactive,inactive,inactive,inactive,,inactive,inactive,inactive,inactive,,inactive,inactive,15.5 µM (active),,4.73 µM (active),,
CC(CC(C#N)(c1ccccc1)C(C)C)N(C)C (stereo not drawn),inactive,inactive,inactive,inactive,inactive,inactive,inactive,inactive,,,inactive,inactive,inactive,inactive,inactive,15.5 µM (active),,,,
O=C(C1CCCCC1)N1CC(=O)N2CCCc3ccccc3C2C1 (stereo not drawn),inactive,inactive,inactive,inactive,inactive,,inactive,,inactive,inactive,,inactive,inactive,inactive,,inactive,,,,
[O-][n+]1ccc(Cl)cc1,inactive,inactive,inactive,inactive,inactive,inactive,inactive,inactive,,,,inactive,inactive,inactive,,,,inactive,,
C=CCCC,inactive,inactive,inactive,,inactive,inactive,inactive,inactive,inactive,inactive,inactive,inactive,inactive,inactive,inactive,inactive,,inactive,,
CC(=O)c1cccnc1,,inactive,inactive,,inactive,inactive,inactive,inactive,,,inactive,inactive,inactive,inactive,inactive,inactive,,inactive,,
